{
  "source": "PubChem BioAssay AID720650",
  "about": "(Broad Institute, 2013)",
  "note": "Values without a mark were called inactive. The source made the active and inactive calls. No rule for the calls is given here.",
  "data": [
    {"assay": "C difficile toxins, biochemical counterscreen, UDPG substrate absence, confirmatory dose response (AID 720650)", "settings": "series mostly up to 19.5 µM; activity change, negative = inhibition: at the top concentration", "units": {"activity change, negative = inhibition": "%"}, "values": [
      {"smiles": "NC(=O)Nc1ccc(Nc2ccccc2)cc1", "AC50": "> 39 µM"},
      {"smiles": "CC(=O)Nc1ccccc1O", "AC50": "18.4 µM (active)"},
      {"smiles": "Nc1nc(Nc2ccccc2)n[nH]1", "AC50": "> 39 µM"},
      {"smiles": "N=C(N)c1ccc(N=Nc2c(O)ccc3c2[nH]c2ccccc23)cc1", "activity change, negative = inhibition": -3.4},
      {"smiles": "Oc1ccc(Cc2ccc(Cl)cc2)c(O)c1", "AC50": "> 39 µM"},
      {"smiles": "C=CCN=c1scc(C)n1/N=C/c1ccc(O)c(O)c1", "AC50": "> 39 µM"},
      {"smiles": "CCSc1nnc(NC(=O)C2CC2c2ccccc2)s1", "note": "(configuration not stated)", "activity change, negative = inhibition": -7.96},
      {"smiles": "O=C1NN=C2CCCCCCC12", "note": "(configuration not stated)", "activity change, negative = inhibition": -4.67},
      {"smiles": "COCC(=O)N1CC[C@@H]2[C@H]1c1cc(-c3cccc(OC)c3)ccc1N(C)[C@H]2CO", "AC50": "8.89 µM (active)"},
      {"smiles": "O=C(NC(=S)NCc1ccccc1)c1cccnc1", "activity change, negative = inhibition": -0.968},
      {"smiles": "Cc1ccc(S(=O)(=O)Oc2cccc(/C=N/n3cnnc3)c2)cc1", "AC50": "> 39 µM"},
      {"smiles": "CN1C(=O)c2cc(NC(=O)c3cccc(F)c3)ccc2OC[C@@H]2O[C@@H](CC(=O)NCC3CCCCC3)CC[C@@H]21", "activity change, negative = inhibition": -1.51},
      {"smiles": "CN1C=CC(=CC=C2C=CC(=O)C=C2)C=C1", "AC50": "7.43 µM (active)"},
      {"smiles": "O=C(OCC(=O)N1CCCc2ccccc21)c1ccc(C(F)(F)F)cc1", "activity change, negative = inhibition": -11.2},
      {"smiles": "COC(=O)C[C@@H]1CC[C@@H]2[C@H](COC[C@H](O)CN2C(=O)Nc2ccccc2OC)O1", "activity change, negative = inhibition": -9.56},
      {"smiles": "CCNC(=O)C[C@H]1CC[C@@H]2[C@@H](COc3ccc(NC(=O)c4ccc5c(c4)OCO5)cc3C(=O)N2C)O1", "AC50": "> 39 µM"},
      {"smiles": "Cc1cccc(/C=C/c2onc(C)c2S(=O)(=O)N2CCC(C(=O)N3CCCCCC3)CC2)c1", "activity change, negative = inhibition": 0.513}
    ]}
  ]
}
